High-throughput results: PubChem, National Center for Advancing Translational Sciences (NCATS)
A selection: hits, their analogues and other compounds. The true share with any hit is near 4.2%.
Sfp PPTase inh: Sfp phosphopantetheinyl transferase inhibition; Q9F4F7; Biochemical Sfp PPTase activity, qHTS; Potency, µM, without a hit: largest response in the series, negative = inhibition, usual class: inhibitors; 3.5% of 310,000 active;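 further: the enzyme is Sfp with the accession as filed and its product quenches rhodamine fluorescence; 0% = enzyme reaction without inhibitor and -100% = no enzyme wells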
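Reaction rates are the 30-min fluorescence difference (ex 525, em 598 nm) in wells containing 15 nM Sfp, 5 uM rhodamine-CoA and 12.5 uM BHQ-2-YbbR at pH 7.6 with 10 mM MgCl2.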
VDR inhibitor: vitamin D3 receptor (human) inhibition; 0.93% of 400,000 active; AID 504847; Potency, µM, for the others: max response, negative = inhibition, most hits filed as inhibitors; VDR-SRC2-3 peptide fluorescence polarization, 2 h
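FP read-out; VDR + SRC2-3 coactivator peptide; 23 nl compound by pintool; 2 h RT incubation; reagents held at 4 deg C, protected from light.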
PLK1 PBD block: PLK1 (human) polo-box domain binding inhibition. P53350. Plk1 PBD binding of FITC phosphopeptide, fluorescence polarization. 2.8% of 360,000 active. Potency, µM, without a hit: max response, negative = inhibition, usual class: inhibitors; further: series mostly up to about 57 µM; nearly all actives have a fitted effect of over 65% in size
Target sequence (P53350 whole entry, looked up, the tested form may be a part): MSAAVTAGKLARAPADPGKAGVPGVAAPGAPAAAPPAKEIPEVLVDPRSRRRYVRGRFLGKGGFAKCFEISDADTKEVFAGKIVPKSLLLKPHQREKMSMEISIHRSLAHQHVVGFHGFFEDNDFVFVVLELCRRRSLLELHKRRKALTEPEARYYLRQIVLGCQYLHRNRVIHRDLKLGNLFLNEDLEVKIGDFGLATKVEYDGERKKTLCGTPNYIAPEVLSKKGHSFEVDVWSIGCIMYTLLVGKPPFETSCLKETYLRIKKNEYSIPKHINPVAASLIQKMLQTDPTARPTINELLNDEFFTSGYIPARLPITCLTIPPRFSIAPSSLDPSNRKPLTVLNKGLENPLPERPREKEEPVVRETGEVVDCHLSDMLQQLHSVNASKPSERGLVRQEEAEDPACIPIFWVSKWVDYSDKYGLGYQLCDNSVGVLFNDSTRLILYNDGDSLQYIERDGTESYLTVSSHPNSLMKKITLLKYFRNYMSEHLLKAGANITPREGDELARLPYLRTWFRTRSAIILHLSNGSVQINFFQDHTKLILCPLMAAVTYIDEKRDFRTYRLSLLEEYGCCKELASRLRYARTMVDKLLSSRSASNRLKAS
ALOX12 inh: inhibitors of human 12S-lipoxygenase ALOX12; 1.1% of 580,000 active; Potency, µM (top dose mostly 108 µM), without a hit: at the top dose activity change, negative = inhibition, hits mostly inhibitors; AID 1671190; purified 12hLO, xylenol orange hydroperoxide absorbance
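Purified human 12hLO (150 nM final) in 25 mM Hepes, 0.01% Triton X-100, pH 7.0 was preincubated 15 min at room temperature with compound. Then 40 uM arachidonic acid was added, 30 min. Hydroperoxide was read by Fe-XO absorbance ratio 573/405 nm.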
Starred values were filed as active, the others as inactive; [ ] = dose if it differs, or a comment. The call rests on the fitted dose curve; in most records, active means well fitted curve in the direction sought with a large enough effect; inconclusive means small, poorly fitted or top-dose-only effect, or another doubt; inactive means no such curve, though single readings can be large; an effect the other way counts as inactive or inconclusive. Unless noted, on the % scale 0 is the no-effect control and ±100 the full control effect; potency means the concentration at half of the fitted maximal effect.

How did CCOC(=O)C1=C(C)NC(C)=C(C(=O)OCC)C1C(=O)OCC(=O)N1c2ccccc2CC1C (centres undefined) do in these assays?
Sfp PPTase inh: 0%; VDR inhibitor: 10%; PLK1 PBD block: 2%; ALOX12 inh: 5%

What do the screens show for `Cc1ccc(-c2csc(NC(=O)c3cccc(N4C(=O)CCC4=O)c3)n2)o1`?
Sfp PPTase inh: 20µM*; VDR inhibitor: inconclusive; PLK1 PBD block: -7%

What do the screens show for `COc1ccc(C(=O)Oc2ccc[nH]c2=O)cc1`?
Sfp PPTase inh: 6%; VDR inhibitor: 12%; PLK1 PBD block: -8%; ALOX12 inh: -3%

What do the screens show for `O=C(O)c1ccc(Cl)c2c1C1C=CCC1C(c1ccccn1)N2` (centres undefined)?
Sfp PPTase inh: 3.5µM*

How did Cc1ccc(/C=C2\SC(=S)N(c3cccnc3)C2=O)o1 do in these assays?
Sfp PPTase inh: 50µM*; VDR inhibitor: -3%; PLK1 PBD block: -11%; ALOX12 inh: -22%

Results for Cc1ccc(C(=O)NC(=S)Nc2ccc(-c3cc4ccccc4oc3=O)cc2)c(C)c1 ?
Sfp PPTase inh: 14%; VDR inhibitor: 8%; PLK1 PBD block: -3%; ALOX12 inh: 9%

How did CCc1ccc(CCC(=O)NNc2cccc(Cl)c2)cc1 do in these assays?
ALOX12 inh: 16µM*

Results for C/C(=N\NC(=O)c1cccc(N/N=C(\C)c2ccccc2)c1)c1ccccc1 ?
Sfp PPTase inh: 12%; VDR inhibitor: inconclusive; PLK1 PBD block: -11%; ALOX12 inh: inconclusive

What do the screens show for `Cc1nc(Cl)c2c(n1)NC1=C(O2)C(=O)CCC1`?
Sfp PPTase inh: -2%; VDR inhibitor: 4%; PLK1 PBD block: 21µM*; ALOX12 inh: -4%

What do the screens show for `COc1cc(OC)c(CC2C(=O)Nc3cc(Cl)ccc32)c(OC)c1` (centres undefined)?
ALOX12 inh: 18µM*

Results for CCN(CC(=O)Nc1c(F)cccc1F)C(=O)CCc1nc2sc3c(c2c(=O)[nH]1)CCCC3 ?
VDR inhibitor: -2%; PLK1 PBD block: -28%; ALOX12 inh: 14µM*

Results for CCCCN(C)C(=O)c1cc2c(s1)-c1ccccc1S(=O)(=O)C2 ?
Sfp PPTase inh: 6%; VDR inhibitor: -6%; PLK1 PBD block: -5%; ALOX12 inh: -1%

What do the screens show for `COc1ccc2c(c1OC)C(=O)N1N=C(c3ccc(F)cc3)CC21` (centres undefined)?
Sfp PPTase inh: 28%; VDR inhibitor: inconclusive; PLK1 PBD block: 12µM*; ALOX12 inh: -23%

How did Cc1cc(OCC(O)CN2CCN(c3cccc(Cl)c3)CC2)ccc1Cl (centres undefined) do in these assays?
VDR inhibitor: -8%; ALOX12 inh: 40µM*

Results for CCOc1c(OC(C)=O)ccc(/C=C2\N=C(SCC)SC2=O)c1[N+](=O)[O-] ?
Sfp PPTase inh: -68%; VDR inhibitor: inconclusive; PLK1 PBD block: 30µM*; ALOX12 inh: inconclusive

What do the screens show for `COc1ccc(-c2n[nH]c(=S)n2Cc2ccco2)cc1`?
Sfp PPTase inh: -1%; VDR inhibitor: -4%; PLK1 PBD block: -23%; ALOX12 inh: inconclusive

How did Oc1ccc(N=Nc2ccccc2)cc1 do in these assays?
Sfp PPTase inh: 9%; VDR inhibitor: 0%; PLK1 PBD block: 5%; ALOX12 inh: 2%

Results for O=C(NCc1cccnc1)c1ccc(-c2ccccc2)cc1 ?
ALOX12 inh: 14%

What do the screens show for `Cc1cc(O)c(N=Cc2cc3c(cc2[N+](=O)[O-])OCO3)cc1C`?
VDR inhibitor: -6%; PLK1 PBD block: -6%; ALOX12 inh: inconclusive

What do the screens show for `CCOc1ccc(NC(c2ccccn2)c2oc(CO)cc(=O)c2O)cc1` (centres undefined)?
Sfp PPTase inh: 3.2µM*; VDR inhibitor: inconclusive; PLK1 PBD block: inconclusive; ALOX12 inh: -30%

What do the screens show for `CCOc1ccc(NC(=S)NC(=O)/C=C/c2ccc(OC)c(OC)c2)c([N+](=O)[O-])c1`?
Sfp PPTase inh: 50µM*; VDR inhibitor: -11%; PLK1 PBD block: inconclusive; ALOX12 inh: -24%

Results for Cc1cc(-n2c(C)cc(C(=O)CCl)c2C)no1 ?
Sfp PPTase inh: 11%; VDR inhibitor: -8%; PLK1 PBD block: 13µM*; ALOX12 inh: -19%

Results for O=C(CCCCl)Nc1c2c(nn1-c1ccccc1)CSC2 ?
Sfp PPTase inh: -2%; VDR inhibitor: 0%; PLK1 PBD block: -10%; ALOX12 inh: 13%

Results for CCOC(=O)c1cc2cc(C(=O)O)ccc2[nH]1 ?
ALOX12 inh: 16µM*

Results for COc1ccc(C(=O)/C(=C/O)N=Nc2ccc(F)cc2)cc1 ?
Sfp PPTase inh: -4%; VDR inhibitor: 1%; PLK1 PBD block: -4%; ALOX12 inh: 11µM*

Results for O=C(O)CCc1ccc(-c2cccs2)n1NC(=O)c1ccccc1Br ?
Sfp PPTase inh: inconclusive; VDR inhibitor: -3%; PLK1 PBD block: -8%; ALOX12 inh: -16%

What do the screens show for `COc1ccc(Cc2nnc(NCCO)[nH]c2=O)cc1`?
Sfp PPTase inh: 9%; VDR inhibitor: -3%; PLK1 PBD block: 4%; ALOX12 inh: 7%

What do the screens show for `COC(=O)c1cc(S(=O)(=O)NCCN2CCN(c3ccccc3F)CC2)c[nH]1`?
Sfp PPTase inh: 19%; VDR inhibitor: -20%; PLK1 PBD block: 21µM*; ALOX12 inh: 21%

How did COc1ccc(NC(=S)NCCc2c[nH]c3ccccc23)cc1 do in these assays?
Sfp PPTase inh: 18%; VDR inhibitor: -14%; PLK1 PBD block: -2%; ALOX12 inh: 50µM*

Results for COc1ccc(Cl)cc1C=CC=NNS(=O)(=O)c1ccc(C)cc1 ?
VDR inhibitor: -6%; PLK1 PBD block: 1%; ALOX12 inh: inconclusive

Results for Cc1ccc(-c2cc(NC(=O)C(C)Oc3ccccc3Cl)on2)cc1 (centres undefined) ?
ALOX12 inh: 0%

How did CCC(=O)Nc1ccc(Oc2ccc3c(c2)C(=O)N(c2ccc(O)cc2)C3=O)cc1 do in these assays?
Sfp PPTase inh: 1%; VDR inhibitor: 7%; PLK1 PBD block: -7%; ALOX12 inh: -5%

What do the screens show for `Cc1ccc2c(c1)C(C)CC(C)(C)N2C(=O)CN1CCN(C)CC1` (centres undefined)?
Sfp PPTase inh: 56µM*; VDR inhibitor: -6%; PLK1 PBD block: 4%; ALOX12 inh: -27%

Results for Oc1ccc(/C=N/Nc2nn3cnnc3c3ccccc23)cc1 ?
Sfp PPTase inh: 56µM*; VDR inhibitor: 0%; PLK1 PBD block: -4%; ALOX12 inh: 7%

What do the screens show for `CCc1ccc2cc3c(cc2n1)C(=O)c1ccccc1-3`?
PLK1 PBD block: 0%; ALOX12 inh: 7.9µM*

Results for O=C(Nc1ccccc1Br)c1c(F)cccc1Cl ?
Sfp PPTase inh: 12%; VDR inhibitor: -11%; PLK1 PBD block: -5%; ALOX12 inh: 0%

What do the screens show for `Cc1ccccc1C(=O)Nc1ccc2c(C#N)c3nc4ccccc4nc3n2c1`?
Sfp PPTase inh: 56µM*; VDR inhibitor: -4%; PLK1 PBD block: -16%; ALOX12 inh: inconclusive

Results for Cc1c(Nc2cc(N3CCOCC3)c3nonc3c2[N+](=O)[O-])c(=O)n(-c2ccccc2)n1C ?
Sfp PPTase inh: 14%

Results for Cc1cc(C)cc(NC(=S)Nc2ccc(Cl)c(Cl)c2)c1 ?
Sfp PPTase inh: 16%; VDR inhibitor: -8%; PLK1 PBD block: -10%; ALOX12 inh: 40µM*
